Measured values published in PubChem BioAssay.
Values joined by “and” are separate entries in the source; they are usually repeats but may differ in a detail not shown here. Identical values can stand only once. Active and inactive are the calls of the source.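 How the source made its calls, unless noted: active means mean z-score across replicates of 1.96 or higher in either the MELAS or the Rieske mutant cell line; inactive means the rest.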

Experiments:
[1] = stimulators of nuclear beta-catenin in C2C12, primary screen, imaging, WNT3A-conditioned medium, mouse C2C12, NPC library (AID 1117326; in the data active means nuclear beta-catenin stimulation mostly above about 4.2%, no sharp cut-off; inactive means mostly below about 10%; further: reference of the scale not given here); details: stronger effect = higher value
[2] = stimulators of insulin release from INS-1E, primary screen, cell-based, 5 mM glucose, NPC library (AID 1117329;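 active means compound raises insulin release from rat beta cells at 5 mM glucose, no numeric limit stated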; further: reference of the scale not given here); details: rat INS-1E insulin secretion, at 10 µM, stronger effect = higher value
[3] = growth inhibition of GSK3B-pretreated HCT116 cells – cell-based, CellTiter-Glo, 0.2 to 20 µM (AID 1117336;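 active means compounds lowering colon cancer cell viability after pretreatment blocking the GSK3B kinase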); details: HCT116 viability after GSK3B inhibitor, at 20 µM, stronger effect = higher value
[4] = inhibition of endothelial tube formation, primary screen, imaging, VEGF stimulated, CD31 staining, tube area, NPC library (AID 1117340;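 active means compound that reduces growth-factor-driven endothelial tube area in a mixed cell culture, no cutoff stated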); details: VEGF-stimulated ADSC/ECFC co-culture, at 10 µM, stronger effect = higher value
[5] = glucagon-like peptide 1 release enhancers, primary assay, NCI-H716 cell line, NPC library (AID 1117341;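 active means compound raises GLP1 secretion from the human gut endocrine cells, with no numeric limit stated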; further: reference of the scale not given here); details: NCI-H716 cells, at 10 µM, stronger effect = higher value
[6] = HCT116 colon cancer cell growth inhibition, primary screen, CellTiter-Glo luminescence, NPC library (AID 1117342;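 active means compounds that lower survival of HCT116 colon cancer cells in the luminescence readout, no numeric limit stated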); details: at 20 µM (top of the series)
[7] = CellTiter-Glo luminescent readout of SW480 viability loss, NPC library primary (AID 1117343;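 active means compounds that lower viability of the colon cancer cells in the luminescence readout, with no numeric limit stated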); details: CellTiter-Glo luminescence; at 20 µM (top of the series) unless noted
[8] = decreased DLD-1 cellular survival, CellTiter-Glo luminescent readout, NPC compound collection, primary HTS (AID 1117346;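 active means compounds that lower survival of DLD-1 colon cancer cells in the luminescence readout, no cutoff given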); details: DLD-1 viability, CellTiter-Glo luminescence; at 20 µM (top of the series)
[9] = sensitizers of A549 cells to miR-34 induction, primary screen, imaging, A549 dox-inducible miR-34, nuclei and caspase counts (AID 1347080;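 active means compounds whose cell count with miR-34 switched on is under 0.7 times the count with it off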); details: A549 miR-34 inducible, Hoechst nuclei count, 48 h
[10] = survival rescue of mitochondrial mutant cells in low glucose, primary screen, MELAS cybrids, Rieske KO mouse fibroblasts, CellTiter-Glo (AID 1508586);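 further: z relative to plate mean and SD of compound and empty wells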
[11] = viability rescue of complex I mutant cybrids, primary screen, cell-based, galactose medium, ATP luminescence (AID 1645843;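 active means z-score of at least 1.8 in each of two replicates, scored against plate mean and spread of sample wells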;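 further: positive z means more ATP and so rescue of galactose-driven cybrid death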); details: complex I mutant cybrid cells, 72 h, stronger effect = higher value
[12] = liver-stage malaria parasite growth inhibition, primary screen, cell-based, HepG2, luciferase luminescence, HepG2 viability (AID 624349; in the data active means parasite load remaining mostly below about 12%, no sharp cut-off; inactive means mostly above about 10%;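 further: 100% = mean of DMSO negative control wells on the same plate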); details: P. berghei liver stage in HepG2, luciferase luminescence, concentration not given here; parasite load remaining: stronger effect = lower value; viability: measured here: HepG2 viability without parasites
[13] = biological target: NAD(+) hydrolase SARM1 (Homo sapiens) (UniProt Q6SZW1); assay: SARM1 TIR NADase inhibitors, cell lysate, NAD-Glo luminescence (AID 1508614;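 active means compound whose remaining NAD level is above about 45 nM, limit read from the data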); details: SAM-TIR HEK293T lysate NADase, at 1 µM, stronger effect = higher value
Chain of NAD(+) hydrolase SARM1 (Homo sapiens) (Q6SZW1 whole entry, looked up): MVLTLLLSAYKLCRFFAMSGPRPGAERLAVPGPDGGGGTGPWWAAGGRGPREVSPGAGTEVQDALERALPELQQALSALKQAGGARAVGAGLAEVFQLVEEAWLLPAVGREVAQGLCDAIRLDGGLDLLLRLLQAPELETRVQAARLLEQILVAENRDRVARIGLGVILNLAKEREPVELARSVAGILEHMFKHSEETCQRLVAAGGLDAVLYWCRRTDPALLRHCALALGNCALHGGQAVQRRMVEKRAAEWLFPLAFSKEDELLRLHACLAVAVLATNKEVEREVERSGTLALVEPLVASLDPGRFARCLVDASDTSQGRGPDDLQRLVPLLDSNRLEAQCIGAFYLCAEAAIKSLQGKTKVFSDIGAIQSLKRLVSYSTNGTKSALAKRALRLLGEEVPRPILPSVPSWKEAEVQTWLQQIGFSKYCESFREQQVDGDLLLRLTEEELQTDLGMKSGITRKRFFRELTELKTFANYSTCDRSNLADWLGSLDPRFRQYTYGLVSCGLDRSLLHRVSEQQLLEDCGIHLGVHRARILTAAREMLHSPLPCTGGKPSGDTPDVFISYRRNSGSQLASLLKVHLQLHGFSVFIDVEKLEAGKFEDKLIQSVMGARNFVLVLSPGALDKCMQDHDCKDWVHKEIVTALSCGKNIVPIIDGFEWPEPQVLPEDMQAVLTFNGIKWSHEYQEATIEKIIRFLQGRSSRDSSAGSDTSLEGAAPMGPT

[14] = hESC survival regulators, cell-based (AID 493140; call rule not given here;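 further: cells exposed to compounds for four days before counting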); details: human embryonic stem cell survival screen; stronger effect = higher value
[15] = stronger effect = lower value, cell number ratio, induced over uninduced
[16] = measured here: relative caspase fold change +Dox/-Dox
[17] = measured here: total cells with miR-34 induction, stronger effect = lower value
[18] = measured here: total cells without miR-34 induction
[19] = MELAS cybrid survival, CellTiter-Glo 48 h, stronger effect = higher value
[20] = Rieske KO mouse fibroblast survival, CellTiter-Glo 72 h

Structure (SMILES)	nuclear beta-catenin stimulation ([1]; at 10 µM)	nuclear beta-catenin stimulation ([1]; stimulation, at 2 µM)	insulin secretion stimulation [2]	viability decrease [3]	tube area decrease [4]	GLP1 secretion stimulation [5]	inhibition of viability [6]	viability decrease (inhibition) [7]	viability decrease (inhibition) [8]	fold change [9, 15]	fold change [9, 16]	cell count [9, 17]	cell count [9, 18]	z-score [10, 19]	z-score [10, 20]	z-score [11]	parasite load remaining [12]	viability [12]	remaining NAD [13]	survival [14]
O=P(O)(O)OC(CO)CO	0.1% (inactive)	0.7%	1.2% (inactive)	3.9% (inactive)	14.1% (inactive)	-1.6% (inactive)	-0.7% (inactive)	-2% (inactive)	-3.3% (inactive)	0.854 (inactive)	0.424	8550	10000	0.561 (inactive)	-0.261	0.385 (inactive)	–	–	–	–
CCN(CC)C(=O)/C(C#N)=C/c1cc(O)c(O)c([N+](=O)[O-])c1	-0.4% (inactive)	1.2%	1.5% (inactive)	36% (inactive)	61.4% (active)	0% (inactive)	29.2% (inactive)	92.4% (active)	35.8% (inactive)	0.873 (inactive)	0.914	10100	11500	-0.387 (inactive) and -1.06 (inactive)	-0.365 and -0.513	0.125 (inactive)	40.1% (inactive)	102%	10 nM (inactive)	–
O=C(O)COC(=O)Cc1ccccc1Nc1c(Cl)cccc1Cl	1.1% (inactive)	-1%	3.2% (inactive)	30.7% (inactive)	-0.5% (inactive)	1% (inactive)	26% (inactive)	83.7% (active)	20.5% (inactive)	0.899 (inactive) and 0.88 (inactive)	1.19 and 1.2	8790 and 10000	9770 and 11400	-0.0312 (inactive) and 0.298 (inactive)	-0.0287 and -0.406	0.67 (inactive)	25.9% (inactive) and 102% (inactive) and 21.3% (inactive)	47% and 92.7% and 77%	10 nM (inactive)	18.6 (inactive)
CC(=O)OCC(=O)[C@@]1(O)CC[C@H]2[C@@H]3CCC4=CC(=O)C=C[C@]4(C)[C@@]3(F)[C@@H](O)C[C@@]21C	0.8% (inactive)	0%	-2.1% (inactive)	9.45% (inactive)	-21.7% (inactive)	3.3% (inactive)	-4.3% (inactive)	42.5% (inactive)	23% (inactive)	0.893 (inactive)	1.25	4910	5500	-1.23 (inactive)	0.0318	–	53.1% (inactive) and 126% (inactive)	50.3% and 103%	10 nM (inactive)	8 (inactive)
CCN[C@H]1CN(CCCOC)S(=O)(=O)c2sc(S(N)(=O)=O)cc21	1.3% (inactive)	1.1%	3.9% (inactive)	-7.1% (inactive)	-15% (inactive)	0.6% (inactive)	6.4% (inactive)	7.5% (inactive)	14.9% (inactive)	0.831 (inactive)	1.12	8040	9670	0.333 (inactive)	0.0327	–	113% (inactive) and 65.9% (inactive)	109% and 72.4%	10 nM (inactive)	9.25 (inactive)
COc1ccccc1O	-1.7% (inactive)	2.4%	2.9% (inactive)	-10.4% (inactive)	-0.8% (inactive)	-3.6% (inactive)	3% (inactive)	1.3% (inactive)	-5.1% (inactive)	0.954 (inactive)	1.02	10200	10700	0.215 (inactive) and 0.0947 (inactive)	-0.0355 and -0.379	0.615 (inactive)	50.2% (inactive)	93.5%	10 nM (inactive)	–
O=c1[nH]c(=O)c2[nH]c(=O)[nH]c2[nH]1	-2.4% (inactive)	-1.6%	-0.2% (inactive)	-5.9% (inactive)	8.1% (inactive)	-2.2% (inactive)	-5.8% (inactive)	-9.2% (inactive)	9.1% (inactive)	0.877 (inactive)	0.666	8320	9490	0.618 (inactive)	0.253	0.705 (inactive)	–	–	–	–
CN1CCN(C2=Nc3ccccc3Sc3ccc(Cl)cc32)CC1	-0.4% (inactive)	-0.2%	16.1% (inactive)	83.3% (active)	39.2% (inactive)	19% (inactive)	79.7% (active)	116% (active)	72.4% (active)	0.882 (inactive)	1.18	8380	9490	-0.876 (inactive)	0.707	-0.54 (inactive)	45.5% (inactive)	130%	–	–
CC(C)(C)C(=O)OCOC(=O)[C@@H]1N2C(=O)[C@@H](NC(=O)[C@H](N)c3ccccc3)[C@H]2SC1(C)C	-2.4% (inactive)	-1.3%	2.2% (inactive)	-4.7% (inactive)	-15.2% (inactive)	2.6% (inactive)	-17.9% (inactive)	5.3% (inactive)	-16.8% (inactive)	0.926 (inactive)	0.701	9310	10100	-1.1 (inactive)	-0.251	–	105% (inactive)	75%	–	8.83 (inactive)
